The values that follow come from PubChem BioAssay.

Each structure is given as a SMILES string. Unmarked numbers belong to inactive results.

A short description of the assay: E. coli acrAB mutant growth effects, primary screen, E. coli filamentation inducers, strain DRC39, OD650, 48 h (AID 1179).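 Note: screen aims at cell division blockers that make cells filament.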 The following applies: E. coli DRC39 delta-acrAB growth, higher = more signal, called active from +8 up or from −8 down.
Take `CC1=C2[C@@H](CCc3ccccc3)OB(O)C[C@@H]2[C@@H]2C(=O)C=CC(=O)[C@@H]2C1`: the z-score was -0.0244.
Turning to `[N-]=[N+]=NCc1ccccc1C[C@]1(C(=O)NCCN2CCOCC2)COC(c2ccc(OCCCO)cc2)=N1`, the z-score was 0.0653.
For `COc1ccc(CCNC(=O)[C@@H]2c3ccccc3C(=O)N(Cc3ccccc3)[C@H]2c2ccc(CO)cc2)cc1` the value was 1.78; for `C=CC[C@@]1(C(=O)NCC(O)CO)N=C(c2ccc(OCCCO)cc2)O[C@@H]1c1ccccc1` (stereo not given in full), 0.196.
With `CO[C@H]1O[C@H](CO)[C@@H](OC(=O)Nc2cccc(F)c2)[C@H](OC(=O)Nc2ccc3c(c2)OCO3)[C@H]1OC(=O)Nc1ccc2c(c1)OCO2`, the z-score is 0.378.
For `COc1ccc(C#Cc2ccc3c(c2)[C@]2(C(=O)N3)[C@H](c3ccc(OCCO)cc3)N3[C@H](c4ccccc4)[C@H](c4ccccc4)OC(=O)[C@H]3[C@@H]2C(=O)N2CCN(c3ncccn3)CC2)cc1` the value was -0.344.
For the compound `COCC(=C=CC[C@@H](O)c1ccccc1OCCO)C[C@@H](O)c1ccccn1`, the z-score was -0.268.
As to `CCCN1C(=O)[C@@]2(Cc3ccccc3)N=C(c3ccc(OCCCO)cc3)O[C@H]2c2ccccc21`, the z-score was -0.319.
The result for `NC(=O)NCC#Cc1ccc2c(c1)[C@]1(C(=O)N2)[C@H](c2ccc(OCCO)cc2)N2[C@H](c3ccccc3)[C@H](c3ccccc3)OC(=O)[C@H]2[C@@H]1C(=O)N1CCN(c2ncccn2)CC1` reads 0.773; that for `C=CCC(OC(C)=O)[C@@H]1[C@@H](N(Cc2cccc3ccccc23)C(=O)c2ccc(C)cc2)c2cc(OCCCO)ccc2N1C(=O)c1ccc2ccccc2c1` (stereo not given in full), 1.8.
